Measurements: article PMC7862700, “An all-to-all approach to the identification of sequence-specific readers for epigenetic DNA modifications on cytosine”

Tests used:
Assay in all cases: DAPPL (digital affinity profiling via proximity ligation, sequencing); 10 mM Tris-HCl pH 7.5, 50 mM NaCl, 1 mM DTT, 4% glycerol, room temperature, 30 min; GST-TFs on glutathione beads, 16-mer random dsDNA library, 0.1% formaldehyde crosslink after washing; high values mean tight binding
Settings in all cases: protein: recombinant; tags: N-terminal GST; dsDNA, one strand shown
ERF = molecular target: T1, ERF (Homo sapiens, UniProt P50548 1-548)
T1 sequence: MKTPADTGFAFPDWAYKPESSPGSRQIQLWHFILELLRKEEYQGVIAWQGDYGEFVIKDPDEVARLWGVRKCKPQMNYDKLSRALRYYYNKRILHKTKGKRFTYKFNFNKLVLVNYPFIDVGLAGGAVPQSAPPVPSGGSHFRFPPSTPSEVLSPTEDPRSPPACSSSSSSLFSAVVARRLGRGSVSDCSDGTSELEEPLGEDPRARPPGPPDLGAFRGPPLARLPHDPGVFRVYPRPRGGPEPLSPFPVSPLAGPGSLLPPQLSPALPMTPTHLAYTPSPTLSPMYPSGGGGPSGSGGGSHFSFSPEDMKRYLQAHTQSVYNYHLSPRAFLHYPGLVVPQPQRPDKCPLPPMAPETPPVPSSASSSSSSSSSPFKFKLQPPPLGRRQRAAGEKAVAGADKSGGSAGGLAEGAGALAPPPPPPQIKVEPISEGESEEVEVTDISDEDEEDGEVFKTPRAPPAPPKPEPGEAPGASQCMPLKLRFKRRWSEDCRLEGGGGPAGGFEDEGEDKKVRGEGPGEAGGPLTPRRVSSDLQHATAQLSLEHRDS
Outline: (§1)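 Binding signal is defined as a hexamer's read frequency for one factor over its frequency for the tag-only sample. To obtain reads, GST-fused human transcription factors were expressed in yeast, captured on glutathione beads, barcoded with DNA and pooled with that sample. Pools met 200 nmole of a 16-mer random double-stranded DNA library in Tris/NaCl/DTT/glycerol buffer for 30 min at room temperature before washing, 0.1% formaldehyde crosslinking, proximity ligation (BsaI/T4 ligase, 1 h, 37 °C), PCR and Illumina NextSeq500 sequencing.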

ETV3L = molecular target: T2, ETV3L (Homo sapiens, UniProt Q6ZN32 1-361)
T2 sequence: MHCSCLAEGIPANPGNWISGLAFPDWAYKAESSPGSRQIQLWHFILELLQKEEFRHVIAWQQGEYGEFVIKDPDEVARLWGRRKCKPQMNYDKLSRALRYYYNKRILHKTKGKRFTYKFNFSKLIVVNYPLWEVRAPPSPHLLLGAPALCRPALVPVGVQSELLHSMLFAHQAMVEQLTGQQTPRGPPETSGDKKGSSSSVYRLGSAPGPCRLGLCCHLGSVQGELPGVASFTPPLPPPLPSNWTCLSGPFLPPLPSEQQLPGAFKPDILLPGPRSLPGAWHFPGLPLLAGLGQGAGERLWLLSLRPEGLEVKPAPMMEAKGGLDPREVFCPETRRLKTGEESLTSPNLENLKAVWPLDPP
Outline: as §1

ETS2 = molecular target: T3, ETS2 (Homo sapiens, UniProt P15036 1-469)
T3 sequence: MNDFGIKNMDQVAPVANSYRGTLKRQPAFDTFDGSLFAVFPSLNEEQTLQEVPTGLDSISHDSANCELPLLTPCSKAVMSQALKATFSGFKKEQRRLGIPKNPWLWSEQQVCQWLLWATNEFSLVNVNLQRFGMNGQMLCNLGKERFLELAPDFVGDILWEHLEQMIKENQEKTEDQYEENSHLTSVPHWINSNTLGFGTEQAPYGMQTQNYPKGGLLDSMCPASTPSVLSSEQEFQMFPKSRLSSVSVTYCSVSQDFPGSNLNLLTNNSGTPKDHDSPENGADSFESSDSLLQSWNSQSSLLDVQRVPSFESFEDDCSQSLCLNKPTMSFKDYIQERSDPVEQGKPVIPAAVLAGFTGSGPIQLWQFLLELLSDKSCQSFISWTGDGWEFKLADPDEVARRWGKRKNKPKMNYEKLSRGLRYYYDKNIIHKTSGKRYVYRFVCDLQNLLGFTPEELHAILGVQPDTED
Outline: as §1

ETV7 = molecular target: T4, ETV7 (Homo sapiens, UniProt Q9Y603 1-341)
T4 sequence: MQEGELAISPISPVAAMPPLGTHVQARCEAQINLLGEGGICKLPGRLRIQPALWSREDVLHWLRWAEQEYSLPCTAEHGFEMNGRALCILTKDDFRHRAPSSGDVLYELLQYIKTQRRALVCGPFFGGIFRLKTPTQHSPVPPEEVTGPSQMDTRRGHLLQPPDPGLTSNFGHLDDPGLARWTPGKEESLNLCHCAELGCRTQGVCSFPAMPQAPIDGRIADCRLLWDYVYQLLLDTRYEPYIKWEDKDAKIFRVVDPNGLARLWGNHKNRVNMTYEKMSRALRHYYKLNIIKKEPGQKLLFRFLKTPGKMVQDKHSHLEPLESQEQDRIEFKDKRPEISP
Outline: as §1

ELF5 = molecular target: T5, ELF5 (Homo sapiens, UniProt Q9UKW6-2 1-255)
T5 sequence: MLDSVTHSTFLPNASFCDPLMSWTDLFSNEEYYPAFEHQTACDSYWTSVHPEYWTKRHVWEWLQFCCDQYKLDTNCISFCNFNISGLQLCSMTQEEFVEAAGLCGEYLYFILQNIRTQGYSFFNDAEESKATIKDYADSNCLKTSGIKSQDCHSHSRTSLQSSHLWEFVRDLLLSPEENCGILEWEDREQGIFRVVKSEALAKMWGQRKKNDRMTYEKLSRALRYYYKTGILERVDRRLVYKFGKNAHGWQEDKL
Outline: as §1

ETV3 = molecular target: T6, ETV3 (Homo sapiens, UniProt P41162-2 1-143)
T6 sequence: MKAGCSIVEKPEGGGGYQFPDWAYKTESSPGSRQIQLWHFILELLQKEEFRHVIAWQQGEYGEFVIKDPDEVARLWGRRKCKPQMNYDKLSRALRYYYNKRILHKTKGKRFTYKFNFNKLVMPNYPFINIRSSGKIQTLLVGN
Outline: as §1

ETV6 = ETV6 (Homo sapiens, UniProt P41212 1-452)
ETV6, sequence (P41212 whole entry): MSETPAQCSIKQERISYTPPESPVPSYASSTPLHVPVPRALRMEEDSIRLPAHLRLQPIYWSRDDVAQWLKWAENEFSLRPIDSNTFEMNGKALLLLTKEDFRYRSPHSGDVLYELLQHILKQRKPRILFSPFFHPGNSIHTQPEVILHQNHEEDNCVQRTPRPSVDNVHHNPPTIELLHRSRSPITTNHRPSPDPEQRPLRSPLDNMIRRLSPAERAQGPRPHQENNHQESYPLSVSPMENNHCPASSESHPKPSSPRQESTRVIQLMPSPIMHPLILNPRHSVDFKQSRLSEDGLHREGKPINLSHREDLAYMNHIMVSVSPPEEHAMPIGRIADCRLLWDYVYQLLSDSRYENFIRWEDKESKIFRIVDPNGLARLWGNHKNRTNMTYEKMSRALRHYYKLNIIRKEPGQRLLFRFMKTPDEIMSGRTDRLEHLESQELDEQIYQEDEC
Outline: as §1

SPDEF = molecular target: T7, SPDEF (Homo sapiens, UniProt O95238 1-335)
T7 sequence: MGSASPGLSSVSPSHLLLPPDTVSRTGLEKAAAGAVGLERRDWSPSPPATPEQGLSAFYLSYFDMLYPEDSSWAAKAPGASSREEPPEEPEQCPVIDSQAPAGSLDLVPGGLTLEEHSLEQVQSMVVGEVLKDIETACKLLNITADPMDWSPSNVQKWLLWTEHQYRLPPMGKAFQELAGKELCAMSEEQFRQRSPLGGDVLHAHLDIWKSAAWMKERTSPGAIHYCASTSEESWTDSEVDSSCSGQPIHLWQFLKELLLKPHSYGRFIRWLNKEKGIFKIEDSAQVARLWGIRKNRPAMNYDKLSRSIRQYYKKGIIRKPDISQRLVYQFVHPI
Outline: as §1

Sequence: GAACAT
- binding signal (ERF): 1.1 fold enrichment (6-mer frequency, TF over GST control)
- binding signal (ETV3L): 1.01 fold enrichment (6-mer frequency, TF over GST control)
- binding signal (ETS2): 1 fold enrichment (6-mer frequency, TF over GST control)
- binding signal (ETV7): 1.11 fold enrichment (6-mer frequency, TF over GST control)
- binding signal (ELF5): 1.09 fold enrichment (6-mer frequency, TF over GST control)
- binding signal (ETV3): 1.08 fold enrichment (6-mer frequency, TF over GST control)
- binding signal (ETV6): 1.07 fold enrichment (6-mer frequency, TF over GST control)

Sequence: CCCATG
- binding signal (ERF): 1.14 fold enrichment (6-mer frequency, TF over GST control)
- binding signal (ETV3L): 1.11 fold enrichment (6-mer frequency, TF over GST control)
- binding signal (ETS2): 1.02 fold enrichment (6-mer frequency, TF over GST control)
- binding signal (SPDEF): 1.1 fold enrichment (6-mer frequency, TF over GST control)
- binding signal (ETV3): 1.14 fold enrichment (6-mer frequency, TF over GST control)
- binding signal (ETV6): 1.12 fold enrichment (6-mer frequency, TF over GST control)

Sequence: AGTTCT
- binding signal (ERF): 1.14 fold enrichment (6-mer frequency, TF over GST control)
- binding signal (ETV3L): 1.12 fold enrichment (6-mer frequency, TF over GST control)
- binding signal (ETS2): 1.17 fold enrichment (6-mer frequency, TF over GST control)
- binding signal (ETV7): 1.11 fold enrichment (6-mer frequency, TF over GST control)
- binding signal (ELF5): 1.15 fold enrichment (6-mer frequency, TF over GST control)
- binding signal (ETV3): 1.18 fold enrichment (6-mer frequency, TF over GST control)
- binding signal (ETV6): 1.13 fold enrichment (6-mer frequency, TF over GST control)

Sequence: TAGTGC
- binding signal (ERF): 1.12 fold enrichment (6-mer frequency, TF over GST control)
- binding signal (ETV3L): 1.05 fold enrichment (6-mer frequency, TF over GST control)
- binding signal (ETS2): 1.08 fold enrichment (6-mer frequency, TF over GST control)
- binding signal (SPDEF): 1.06 fold enrichment (6-mer frequency, TF over GST control)
- binding signal (ETV3): 1.05 fold enrichment (6-mer frequency, TF over GST control)
- binding signal (ETV6): 1.12 fold enrichment (6-mer frequency, TF over GST control)

Sequence: GCTGGC
- binding signal (ERF): 1.12 fold enrichment (6-mer frequency, TF over GST control)
- binding signal (ETV3L): 1.04 fold enrichment (6-mer frequency, TF over GST control)
- binding signal (ETS2): 1.04 fold enrichment (6-mer frequency, TF over GST control)
- binding signal (ETV7): 1.12 fold enrichment (6-mer frequency, TF over GST control)
- binding signal (ELF5): 1 fold enrichment (6-mer frequency, TF over GST control)
- binding signal (ETV3): 1.1 fold enrichment (6-mer frequency, TF over GST control)
- binding signal (ETV6): 1.02 fold enrichment (6-mer frequency, TF over GST control)

Sequence: GAATCT
- binding signal (ERF): 1.17 fold enrichment (6-mer frequency, TF over GST control)
- binding signal (ETV3L): 1.05 fold enrichment (6-mer frequency, TF over GST control)
- binding signal (ETS2): 1.08 fold enrichment (6-mer frequency, TF over GST control)
- binding signal (ETV7): 1.03 fold enrichment (6-mer frequency, TF over GST control)
- binding signal (ELF5): 1.07 fold enrichment (6-mer frequency, TF over GST control)
- binding signal (ETV3): 1.13 fold enrichment (6-mer frequency, TF over GST control)
- binding signal (ETV6): 1.06 fold enrichment (6-mer frequency, TF over GST control)

Sequence: AAGCAA
- binding signal (ERF): 1.01 fold enrichment (6-mer frequency, TF over GST control)
- binding signal (ETV3L): 1.01 fold enrichment (6-mer frequency, TF over GST control)
- binding signal (ETS2): 1.11 fold enrichment (6-mer frequency, TF over GST control)
- binding signal (ETV7): 1.05 fold enrichment (6-mer frequency, TF over GST control)
- binding signal (ELF5): 1.03 fold enrichment (6-mer frequency, TF over GST control)
- binding signal (ETV3): 1.12 fold enrichment (6-mer frequency, TF over GST control)
- binding signal (ETV6): 1.02 fold enrichment (6-mer frequency, TF over GST control)

Sequence: TGTGCA
- binding signal (ERF): 1.21 fold enrichment (6-mer frequency, TF over GST control)
- binding signal (ETV3L): 1.06 fold enrichment (6-mer frequency, TF over GST control)
- binding signal (ETS2): 1.16 fold enrichment (6-mer frequency, TF over GST control)
- binding signal (SPDEF): 1.14 fold enrichment (6-mer frequency, TF over GST control)
- binding signal (ETV3): 1.08 fold enrichment (6-mer frequency, TF over GST control)
- binding signal (ETV6): 1 fold enrichment (6-mer frequency, TF over GST control)

Sequence: AAGACT
- binding signal (ERF): 1.16 fold enrichment (6-mer frequency, TF over GST control)
- binding signal (ETV3L): 1.04 fold enrichment (6-mer frequency, TF over GST control)
- binding signal (ETS2): 1.07 fold enrichment (6-mer frequency, TF over GST control)
- binding signal (ETV7): 1.08 fold enrichment (6-mer frequency, TF over GST control)
- binding signal (ELF5): 1.15 fold enrichment (6-mer frequency, TF over GST control)
- binding signal (ETV3): 1.12 fold enrichment (6-mer frequency, TF over GST control)
- binding signal (ETV6): 1.13 fold enrichment (6-mer frequency, TF over GST control)

Sequence: CATTAT
- binding signal (ERF): 1.21 fold enrichment (6-mer frequency, TF over GST control)
- binding signal (ETV3L): 1.24 fold enrichment (6-mer frequency, TF over GST control)
- binding signal (ETS2): 1.21 fold enrichment (6-mer frequency, TF over GST control)
- binding signal (ETV7): 1.31 fold enrichment (6-mer frequency, TF over GST control)
- binding signal (ELF5): 1.12 fold enrichment (6-mer frequency, TF over GST control)
- binding signal (ETV3): 1.15 fold enrichment (6-mer frequency, TF over GST control)
- binding signal (ETV6): 1.2 fold enrichment (6-mer frequency, TF over GST control)

Sequence: TGGTAG
- binding signal (ERF): 1.11 fold enrichment (6-mer frequency, TF over GST control)
- binding signal (ETV3L): 1.02 fold enrichment (6-mer frequency, TF over GST control)
- binding signal (ETS2): 1.04 fold enrichment (6-mer frequency, TF over GST control)
- binding signal (ETV7): 1.18 fold enrichment (6-mer frequency, TF over GST control)
- binding signal (ELF5): 1.1 fold enrichment (6-mer frequency, TF over GST control)
- binding signal (ETV3): 1.1 fold enrichment (6-mer frequency, TF over GST control)
